From PubChem BioAssay (Tox21)
Results filed as inconclusive are left out. Activity calls are given as the source filed them. Unless noted, calls come from the whole dose curve.

Experiments:
[1] = Nuclear factor erythroid 2-related factor 2/antioxidant responsive element (Nrf2/ARE) small molecule agonists: qHTS cell viability counter screen in human keratinocytes (AID 1919968; active = well fitted curve in the direction sought with a large enough effect in the repeat runs; an effect the other way counts as inactive or inconclusive; note: nearly all actives have a fitted effect of over 55% in size; note: potency is the fitted concentration of half-maximal effect)
In short: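 Cytotoxicity was multiplexed with the Nrf2/ARE luciferase assay in the same wells. Stably transfected HaCaT keratinocytes were treated with test compounds for 23 h at 37 C. Cell viability was then measured by CellTiter-Fluor fluorescence.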

[2] = Nuclear factor erythroid 2-related factor 2/antioxidant responsive element (Nrf2/ARE) small molecule agonists: luciferase reporter gene qHTS assay in human keratinocytes (AID 1919969); note: nearly all actives have a fitted effect of over 35% in size; note: potency is the fitted concentration of half-maximal effect
[3] = target: Gonadotropin-releasing hormone receptor (Homo sapiens) (UniProt P30968); test: Human gonadotropin-releasing hormone receptor (GnRHR) small molecule agonists, calcium flux assay in GnRHR-HEK293 cells (AID 1920063); note: nearly all actives have a fitted effect of over 35% in size
In short: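 Agonist activity was measured as intracellular calcium flux in HEK293 cells engineered to stably express human GnRHR. After dye loading for 1 hour at 37 C, compounds in DMSO were added and fluorescence was followed for 3 minutes.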

[4] = target: KiSS-1 receptor (Homo sapiens) (UniProt Q969F8); test: Human kisspeptin (KISS1R) small molecule agonists, calcium flux assay in KISS1R-HEK293 cells (AID 1920064; active = well fitted curve in the direction sought with a large enough effect in the repeat runs; an effect the other way counts as inactive or inconclusive)
In short: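 Agonist activity is monitored as intracellular calcium rise in engineered HEK293 cells carrying human KISS1R. Cells are dye-loaded for 1 h at 37 C before compound addition, and fluorescence is recorded for 3 min.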

[5] = G protein-coupled receptor (GPCR) small molecule agonists, calcium flux assay: HEK293 wild type cell line counter screen (AID 1920065)
In short: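 Seed cells, incubate 18 h (37 C, 5% CO2); add calcium dye, 1 h at 37 C; pin-transfer compounds, ATP control or DMSO; read fluorescence 480/540 nm each second for 3 min.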

[6] = p53 small molecule agonists, cell-based qHTS assay: qHTS cell viability counter screen (AID 1963581); note: nearly all actives have a fitted effect of over 45% in size
In short: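 Viability was counter-screened in parallel with the p53 agonist reporter by measuring intracellular ATP luminescence in the same HCT-116 p53RE-bla wells after 16 h compound treatment at 37 C.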

[7] = p53 small molecule agonists, cell-based qHTS assay (AID 1963582; active = well fitted activation curve with a large enough effect in the signal ratio in the repeat runs, not every such curve was filed as active; the % refers to the signal ratio)
In short: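 Cells carrying a p53-responsive bla reporter are treated with test compounds for 16 h at 37 C; beta-lactamase activity is then detected with LiveBLAzer B/G FRET substrate after 2 h at room temperature.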

[8] = target: 5-hydroxytryptamine receptor 2A (Homo sapiens) (UniProt P28223); test: 5-hydroxytryptamine receptor 2A (HTR2A) small molecule antagonists, cell-based qHTS assay (AID 1963586); note: nearly all actives have a fitted effect of over 45% in size
In short: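 CHO cells stably expressing human HTR2A were plated for 18 h at 37 C, then loaded with calcium dye for 1 h. Compounds were preincubated 5 min at room temperature before DOI (4 nM solution) was added. Kinetic fluorescence was read for 3 min.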

[9] = target: 5-hydroxytryptamine receptor 2A (Homo sapiens) (UniProt P28223); test: 5-hydroxytryptamine receptor 2A (HTR2A) small molecule agonists, cell-based qHTS assay (AID 1963587); note: nearly all actives have a fitted effect of over 30% in size
In short: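 Kinetic calcium-flux fluorescence (2 min, 1 sec intervals) after compound addition in agonist mode. HTR2A-CHO cells were cultured 18 h, then dye-loaded 1 h at 37 C.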

[10] = target: Muscarinic acetylcholine receptor M1 (Homo sapiens) (UniProt P11229); test: Cholinergic receptor muscarinic 1 (CHRM1) small molecule antagonists, cell-based qHTS assay (AID 1963588); note: nearly all actives have a fitted effect of over 40% in size
In short: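 Compounds were tested at 15 concentrations in three independent runs. Dye-loaded CHRM1-CHO cells were exposed 5 min at room temperature before stimulation by acetylcholine added at 50nM. Intracellular calcium was read kinetically on FDSS for 3 min.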

[11] = target: Muscarinic acetylcholine receptor M1 (Homo sapiens) (UniProt P11229); test: Cholinergic receptor muscarinic 1 (CHRM1) small molecule agonists, cell-based qHTS assay (AID 1963589); note: nearly all actives have a fitted effect of over 35% in size
In short: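 Cells were plated and incubated 18 h at 37 C/5% CO2, loaded with calcium dye for 1 h at 37 C, then treated with compounds in DMSO. Fluorescence was recorded kinetically at 1 sec intervals.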

[12] = cAMP Responsive Elements (CRE) small molecule agonists, cell-based qHTS assay (AID 1963590)
In short: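 Cells carrying a CRE-driven beta-lactamase reporter (HEK 293T) are seeded, incubated overnight (18 h), and treated with test compounds for 3 h at 37 C; reporter activity is then detected with a FRET substrate after 2 h at room temperature.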

[13] = cAMP Responsive Elements (CRE) small molecule antagonists, cell-based qHTS assay (AID 1963591; active = well fitted inhibition curve with a large enough effect in the signal ratio in the repeat runs, not every such curve was filed as active; the % refers to the signal ratio)
In short: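 Cells (CRE-bla HEK 293T, DMEM with 10% dialyzed FBS and 25 mM HEPES) are seeded and incubated 18 h. Compounds are added with NKH477 agonist at 0.25 uM final for 3 h, then FRET substrate for 2 h.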

[14] = target: Beta-2 adrenergic receptor (Homo sapiens) (UniProt P07550); test: Adrenergic beta2 receptor (ADRB2) small molecule antagonists, cell-based qHTS assay (AID 1963592); note: nearly all actives have a fitted effect of over 50% in size; note: potency is the fitted concentration of half-maximal effect
In short: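 Assay format: CHO-ADRB2 cells, 18-20hr seeding at 37C/5% CO2, then compound plus 1nM isoproterenol agonist mix for 0.5hr RT. Homogeneous time-resolved fluorescence cAMP detection after 1hr, expressed as 665/615 nm ratio.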

[15] = target: D(2) dopamine receptor (Homo sapiens) (UniProt P14416); test: Dopamine D2 receptor (DRD2) small molecule agonists, cell-based qHTS assay (AID 1963594); note: nearly all actives have a fitted effect of over 35% in size
In short: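 cAMP accumulation in DRD2-HEK293 cells measured by HTRF after 1 h detection; compounds added 10 min before NKH477 (200nM […]) forskolin-analogue stimulation, 30 min at room temperature, with Ro20-1724 present at 0.1 mM final.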

[16] = target: D(2) dopamine receptor (Homo sapiens) (UniProt P14416); test: Dopamine D2 receptor (DRD2) small molecule antagonists, cell-based qHTS assay (AID 1963595; active = well fitted inhibition curve with a large enough effect in the signal ratio in the repeat runs, with a control signal flat; the % refers to the signal ratio)
In short: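 Cells were plated and grown for 24 h at 37 °C. Ro20-1724 (0.1 mM final) went in first, then compound for 10 min. NKH477 (200 nM) with quinpirole (12 nM) followed for 30 min at RT, then HTRF detection reagents for 1 h.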

[17] = p53 small molecule agonists, cell-based qHTS assay with rat liver microsomes: qHTS cell viability counter screen (AID 1963580); note: nearly all actives have a fitted effect of over 45% in size
In short: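 Cytotoxicity counter screen: intracellular ATP read by CellTiter-Glo luminescence in the p53 reporter wells. HCT-116 p53RE-bla cells were treated for 16 h at 37 C alongside rat liver microsomes and NADPH, each 0.5 mg/mL final.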

[18] = target: Beta-2 adrenergic receptor (Homo sapiens) (UniProt P07550); test: Adrenergic beta2 receptor (ADRB2) small molecule agonists, cell-based qHTS assay (AID 1963593);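 note: CHO cells stably overexpressing human ADRB2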
In short: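 CHO cells stably over-expressing ADRB2 were plated overnight at 37C, then dosed with compounds plus a stimulation mix containing 100uM IBMX and 25uM Ro-20-1724 for 0.5hr at room temperature. cAMP was measured by HTRF competition, 1hr.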

Measured: Potency

Sequence of D(2) dopamine receptor (Homo sapiens) (P14416 whole entry, looked up): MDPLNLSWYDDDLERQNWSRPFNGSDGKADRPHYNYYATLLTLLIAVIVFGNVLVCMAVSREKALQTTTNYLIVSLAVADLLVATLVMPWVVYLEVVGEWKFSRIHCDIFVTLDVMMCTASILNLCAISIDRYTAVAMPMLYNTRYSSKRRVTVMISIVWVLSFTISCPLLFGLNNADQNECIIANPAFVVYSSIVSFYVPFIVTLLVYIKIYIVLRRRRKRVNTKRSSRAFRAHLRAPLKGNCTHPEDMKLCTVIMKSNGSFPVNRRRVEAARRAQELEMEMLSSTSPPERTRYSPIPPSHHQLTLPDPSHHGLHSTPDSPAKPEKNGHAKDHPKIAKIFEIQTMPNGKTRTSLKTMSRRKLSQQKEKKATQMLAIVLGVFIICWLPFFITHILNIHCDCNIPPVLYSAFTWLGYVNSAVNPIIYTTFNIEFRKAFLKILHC
Sequence of KiSS-1 receptor (Homo sapiens) (Q969F8 whole entry, looked up): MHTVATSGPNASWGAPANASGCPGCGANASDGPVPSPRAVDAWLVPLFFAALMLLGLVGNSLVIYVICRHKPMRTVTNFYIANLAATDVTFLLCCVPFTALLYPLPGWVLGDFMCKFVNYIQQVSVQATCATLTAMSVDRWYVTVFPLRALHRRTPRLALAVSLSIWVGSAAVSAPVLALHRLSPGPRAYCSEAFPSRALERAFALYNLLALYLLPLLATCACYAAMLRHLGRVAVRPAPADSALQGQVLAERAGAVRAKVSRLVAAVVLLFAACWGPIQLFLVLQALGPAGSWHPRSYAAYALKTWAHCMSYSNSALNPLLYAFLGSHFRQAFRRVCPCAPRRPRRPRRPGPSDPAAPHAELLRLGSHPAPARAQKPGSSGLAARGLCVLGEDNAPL
Sequence of Gonadotropin-releasing hormone receptor (Homo sapiens) (P30968 whole entry, looked up): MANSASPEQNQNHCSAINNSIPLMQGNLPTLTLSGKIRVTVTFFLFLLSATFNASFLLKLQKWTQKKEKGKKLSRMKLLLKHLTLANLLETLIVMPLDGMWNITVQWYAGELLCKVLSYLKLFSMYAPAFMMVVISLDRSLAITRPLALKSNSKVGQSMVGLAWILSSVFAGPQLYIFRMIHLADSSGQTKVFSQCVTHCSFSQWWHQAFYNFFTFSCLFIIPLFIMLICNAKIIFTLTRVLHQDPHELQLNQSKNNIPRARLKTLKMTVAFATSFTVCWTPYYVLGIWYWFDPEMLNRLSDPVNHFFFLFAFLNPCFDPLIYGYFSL
Sequence of Muscarinic acetylcholine receptor M1 (Homo sapiens) (P11229 whole entry, looked up): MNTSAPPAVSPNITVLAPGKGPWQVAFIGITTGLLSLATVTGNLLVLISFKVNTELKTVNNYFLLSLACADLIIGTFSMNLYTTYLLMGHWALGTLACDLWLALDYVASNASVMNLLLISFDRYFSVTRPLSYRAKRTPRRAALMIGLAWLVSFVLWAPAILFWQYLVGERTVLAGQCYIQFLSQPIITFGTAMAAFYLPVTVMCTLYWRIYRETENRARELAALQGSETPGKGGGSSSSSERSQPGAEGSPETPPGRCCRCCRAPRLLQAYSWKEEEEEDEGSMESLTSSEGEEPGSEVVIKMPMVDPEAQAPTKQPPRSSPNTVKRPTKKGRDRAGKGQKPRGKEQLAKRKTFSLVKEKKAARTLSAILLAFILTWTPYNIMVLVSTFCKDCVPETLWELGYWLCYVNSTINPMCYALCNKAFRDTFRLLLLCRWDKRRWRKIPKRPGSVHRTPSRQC
Sequence of Beta-2 adrenergic receptor (Homo sapiens) (P07550 whole entry, looked up): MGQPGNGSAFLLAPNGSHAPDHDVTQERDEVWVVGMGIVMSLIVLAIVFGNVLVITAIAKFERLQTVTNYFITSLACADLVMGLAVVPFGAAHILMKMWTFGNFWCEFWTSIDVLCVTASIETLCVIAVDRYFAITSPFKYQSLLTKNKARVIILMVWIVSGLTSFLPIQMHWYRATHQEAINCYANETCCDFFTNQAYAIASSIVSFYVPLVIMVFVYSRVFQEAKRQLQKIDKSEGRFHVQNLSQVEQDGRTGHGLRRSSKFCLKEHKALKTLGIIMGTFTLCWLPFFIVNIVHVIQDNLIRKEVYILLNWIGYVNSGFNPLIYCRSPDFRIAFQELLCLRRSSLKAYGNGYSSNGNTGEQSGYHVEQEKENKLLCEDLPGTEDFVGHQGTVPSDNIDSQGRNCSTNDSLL
Sequence of 5-hydroxytryptamine receptor 2A (Homo sapiens) (P28223 whole entry, looked up): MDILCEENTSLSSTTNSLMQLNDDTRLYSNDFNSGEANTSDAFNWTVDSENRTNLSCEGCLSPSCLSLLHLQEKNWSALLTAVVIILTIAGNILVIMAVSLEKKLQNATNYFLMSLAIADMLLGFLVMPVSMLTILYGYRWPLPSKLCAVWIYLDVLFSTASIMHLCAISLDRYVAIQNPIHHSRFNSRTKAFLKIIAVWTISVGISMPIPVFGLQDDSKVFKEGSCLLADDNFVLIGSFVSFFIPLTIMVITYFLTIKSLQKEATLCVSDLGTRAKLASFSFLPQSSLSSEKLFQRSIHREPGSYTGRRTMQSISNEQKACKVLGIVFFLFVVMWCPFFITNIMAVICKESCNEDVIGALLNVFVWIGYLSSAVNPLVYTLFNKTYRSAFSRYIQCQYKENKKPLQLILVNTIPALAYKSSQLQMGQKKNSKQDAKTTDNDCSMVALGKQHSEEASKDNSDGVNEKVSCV

CCOc1ccc2nc(N)sc2c1
inactive: [1] | [2] | [3] | [4] | [5] | [6] | [7] | [8] | [9] | [10] | [11] | [12] | [13] | [14] | [15] | [16]

CCNC(=O)NCc1cccc(Cl)c1
inactive: [1] | [2] | [3] | [4] | [5] | [17] | [6] | [9] | [10] | [11] | [12] | [13] | [14] | [18] | [15]

CC(=O)c1ccc2c(c1)Cc1ccccc1-2
inactive: [1] | [2] | [3] | [4] | [5] | [17] | [8] | [10] | [11] | [13] | [14] | [15] | [16]

CCCCOCC(C)OCC(C)O (stereo not given)
inactive: [1] | [2] | [3] | [4] | [5] | [6] | [8] | [9] | [10] | [11] | [12] | [14] | [18] | [15] | [16]

COc1c2occc2c(OC)c2c(=O)cc(C)oc12
inactive: [1] | [2] | [3] | [4] | [5] | [17] | [8] | [9] | [10] | [11] | [12] | [14] | [18] | [15] | [16]

COc1cc2nc(N(C)CCCNC(=O)C3CCCO3)nc(N)c2cc1OC (stereo not given)
inactive: [1] | [2] | [3] | [4] | [5] | [17] | [6] | [9] | [10] | [11] | [12] | [13] | [14] | [18] | [16]

CC1=C(Br)C(=O)C(Br)=C/C1=C(/c1ccccc1S(=O)(=O)O)c1cc(Br)c(O)c(Br)c1C
active: [1] 18.6 µM
inactive: [2] | [3] | [4] | [5] | [6] | [8] | [9] | [10] | [11] | [12] | [13]

Clc1ccc(C(Cn2ccnc2)OCc2ccsc2Cl)c(Cl)c1 (stereo not given)
active: [1] 8.41 µM | [2] 10.6 µM | [14] 29.8 µM
inactive: [3] | [4] | [5] | [17] | [6] | [8] | [9] | [11] | [12] | [15] | [16]

CCCCN1C(=O)c2ccccc2C1=O
inactive: [1] | [2] | [3] | [4] | [5] | [17] | [6] | [8] | [12] | [14] | [15] | [16]

C=CCOc1ccccc1OCC(O)CNC(C)C (stereo not given)
inactive: [1] | [2] | [3] | [4] | [5] | [17] | [9] | [12] | [13] | [15] | [16]

CC(C)NCC(O)COc1cccc2[nH]ccc12 (stereo not given)
inactive: [1] | [2] | [3] | [4] | [5] | [7] | [12] | [13] | [14] | [16]

Cc1ccc(-c2ncc(Cl)cc2-c2ccc(S(C)(=O)=O)cc2)cn1
inactive: [1] | [2] | [3] | [4] | [5] | [17] | [6] | [8] | [10] | [11] | [14] | [15]
